According to PubChem BioAssay (NCI):
Where “and” joins values, the source holds several entries; their conditions need not be identical. Identical values can stand only once. Compounds without any hit were thinned out: in the full panel of roughly 83,000, 20% have a hit.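 Negative percent growth values reflect cell death: -40 means 40% of the cells present at the start died, and -100 means all died.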 Calls of active or inactive are those of the source. How the source made its calls: active means growth percent below 10; inactive means the rest.

Experiments:
Experiment in all cases: NCI-60 one-dose screen, 48 h (100 = growth as untreated, 0 = no growth, -100 = all killed)
Conditions in all cases: 10 µM unless noted
[1] = test system: NCI-H23 lung
[2] = test system: NCI-H322M lung
[3] = test system: HOP-62 NSCLC
[4] = test system: NCI-H460 lung
[5] = test system: HOP-92 NSCLC
[6] = test system: NCI-H522 lung
[7] = test system: A549/ATCC NSCLC
[8] = test system: 786-0 renal
[9] = test system: COLO 205 colon
[10] = test system: DU-145 prostate
[11] = test system: K-562 leukemia
[12] = test system: MALME-3M melanoma
[13] = test system: MDA-MB-231 breast
[14] = test system: RXF 393 renal
[15] = test system: SF-268 CNS
[16] = test system: SF-295 CNS
[17] = test system: SF-539 CNS
[18] = test system: UACC-257 melanoma
[19] = test system: M14 melanoma
[20] = test system: NCI-H226 lung

Measured: growth

COc1cc2c(c(OC)c1OC)-c1ccc(O)cc1[C@@H](NC(C)=O)CC2
active: [4] 5.66% and 0.839% | [9] -32.6% and -83.8% | [10] -21.6% and -35.8% | [11] 3.22% | [13] 9.66% and -7.09% | [16] -13.7% and -23.2% | [17] 2.98% and -2.84%
42.7% (inactive) and 1.84% (active): [2]
inactive: [1] 37.7% and 13.8% | [3] 37.8% and 21.6% | [5] 16.7% | [7] 14.9% | [8] 29.2% and 32.5% | [12] 26.4% | [14] 26.3% and 40.5% | [15] 19.5% and 21% | [18] 54.1% and 48.7% | [19] 11.5% and 16.8%
17% (inactive) and -32.6% (active): [6]

CC/C(=C(\c1ccc(OCCN2CCOCC2)cc1)c1ccc(OC(=O)Cc2ccccc2)cc1)c1ccc(Cl)cc1
inactive: [1] 104% | [2] 87.9% | [3] 103% | [4] 106% | [5] 94.4% | [6] 92.8% | [7] 101% | [8] 107% | [9] 120% | [10] 101% | [11] 82.4% | [12] 95.1% | [13] 109% | [14] 114% | [15] 94.1% | [16] 99.4% | [17] 105% | [18] 107% | [19] 102%

COc1ccc(/C=C(/C)[N+](=O)[O-])cc1OC
3.01% (active) and 44.6% (inactive): [15]
active: [5] -6.58% and -11.5% | [6] -88.2% and -73.2% | [8] -53.1% and -23.3% | [9] -69.3% and -76.2% | [11] 7.3% and 5.18% | [12] -22.6% and -51.7% | [14] -91.1% and -95.7% | [18] -88.6% and -67.5% | [19] -52.6% and -61.6%
inactive: [1] 62.2% and 58.1% | [2] 48% and 94.5% | [3] 48.3% | [4] 34.2% and 22.9% | [7] 53.7% and 52.9% | [10] 22.3% and 13.5% | [13] 11.3% and 28.8% | [16] 98.6% and 104% | [17] 15.1%

O=S1(=O)OCCO1
inactive: [1] 96.5% | [2] 95.4% | [3] 103% | [4] 103% | [5] 102% | [6] 96.3% | [7] 102% | [8] 101% | [9] 106% | [10] 104% | [11] 99.1% | [12] 88.8% | [14] 103% | [15] 98.2% | [16] 98.3% | [17] 95.1% | [18] 96.7% | [19] 103%

C=C1C(=O)OC2CC3(C)OC3C3OC3C3=CC(OC3=O)C12 (centres undefined)
inactive: [1] 93.8% and 101% | [2] 98.7% and 101% | [3] 96.8% and 115% | [4] 114% and 105% | [7] 93.1% and 105% | [8] 96% and 108% | [10] 109% and 111% | [13] 104% and 107% | [15] 99.2% and 109% | [16] 103% and 97.9% | [17] 101% and 96.3% | [18] 53.6% and 82.2% | [19] 88.3% and 91.9%
8.42% (active) and 68.4% (inactive): [14]
active: [5] 9.95% | [6] -74.9% and -76.6% | [9] -77.1% | [11] -0.414% and 6.29% | [12] -53.4% and -59.2%

Cc1ccc(N2CCN(CCC#N)CC2)cc1
inactive: [1] 100% | [2] 75.2% | [3] 93.6% | [4] 97.7% | [5] 98.4% | [7] 88.5% | [8] 100% | [9] 93.7% | [10] 101% | [11] 110% | [12] 70.1% | [13] 107% | [14] 88% | [15] 105% | [16] 105% | [17] 79.1% | [18] 84.5%

Nc1c(Cl)c(Cl)nc(C(=O)O)c1Cl
inactive: [1] 104% | [2] 80.8% | [3] 86.9% | [4] 102% | [5] 106% | [6] 98.6% | [7] 108% | [8] 103% | [9] 117% | [10] 120% | [11] 83.8% | [12] 83.5% | [13] 106% | [14] 136% | [15] 111% | [16] 98.6% | [17] 84.9% | [18] 108% | [19] 104%

C[Se]/C=C1/C(=O)N(c2c(Cl)cccc2Cl)c2ccccc21
inactive: [1] 39% | [2] 37.5% | [3] 22% | [4] 14.6% | [5] 15.7% | [6] 21.1% | [8] 51.1% | [9] 38.9% | [10] 43.9% | [11] 20.3% | [12] 37.4% | [13] 31.1% | [14] 19.4% | [16] 38% | [19] 20.4%
active: [7] 7.85% | [15] 8.58% | [17] 0.963% | [18] -4.62%

CC[C@H](C)[C@H](NC(=O)c1ncccn1)C(=O)N(C)[C@H](C[C@@H](OC(C)=O)c1nc(C(=O)N[C@@H](Cc2ccccc2)C[C@H](C)C(=O)OC)cs1)C(C)C
active: [6] 0.376% | [9] 4.56% | [10] 9.45% | [11] 7.26% | [13] 4.19% | [14] -8.95% | [17] -51.1% | [19] 5.61%
inactive: [20] 51.2% | [2] 42% | [3] 22.8% | [4] 10.8% | [5] 33.5% | [7] 32.9% | [8] 38.5% | [12] 60.7% | [15] 30.6% | [16] 14.4% | [18] 50.2%

S=P(SP(=S)(c1ccccc1)c1ccccc1)(c1ccccc1)c1ccccc1
inactive: [1] 99% | [2] 107% | [3] 111% | [4] 107% | [5] 86.7% | [6] 88.5% | [7] 106% | [8] 110% | [9] 118% | [10] 106% | [11] 97% | [12] 96.5% | [13] 94.1% | [14] 97.1% | [15] 95.8% | [16] 92.5% | [17] 103% | [18] 104% | [19] 101%

O=C(NCCCN1CC1)Nc1cccc2ccccc12
inactive: [1] 104% and 92.7% | [2] 116% and 102% | [3] 48.9% and 87.9% | [4] 109% and 91% | [5] 90.5% | [7] 97.3% and 91.6% | [8] 108% and 103% | [9] 106% and 103% | [10] 104% and 102% | [11] 86.4% | [12] 75.8% and 104% | [13] 94.3% and 105% | [14] 108% and 107% | [15] 83.5% and 96.9% | [16] 114% and 88.2% | [17] 93.7% and 113% | [18] 96.9% and 94.2% | [19] 99.6% and 98.8%

CCC1(CCSC#N)C(=O)NC(=O)NC1=O
inactive: [1] 91.5% | [3] 94.9% | [4] 107% | [5] 85.8% | [6] 109% | [7] 106% | [8] 93.5% | [9] 108% | [10] 106% | [11] 86.5% | [12] 86.2% | [13] 106% | [14] 117% | [15] 97.2% | [16] 100% | [17] 94.9% | [18] 98.9% | [19] 94.6%

CO[C@H]1[C@H](O[C@@H]2C[C@@H]3C/C=C/C(=O)O[C@@H](CO)C[C@H](O)[C@@H]4C[C@H](C)[C@H](C/C=C\C=C\[C@H](C)C[C@H](C2)O3)O4)O[C@@H](C)[C@H](O)[C@H]1O
active: [18] 9.72%
inactive: [1] 22.5% | [2] 89.5% | [3] 65.8% | [4] 54.5% | [5] 95.2% | [6] 27.2% | [7] 47% | [8] 78.7% | [9] 37.6% | [10] 52.5% | [11] 25.4% | [12] 85.5% | [13] 92.9% | [14] 88% | [15] 86.4% | [16] 14.1% | [17] 70.8%

COc1cc2c(cc1OC)[C@@H]1C(=O)c3ccc4c(c3O[C@@H]1CO2)C[C@H](C(C)C)O4
inactive: [20] 62.8% | [2] 82.1% | [3] 63.6% | [4] 51.5% | [5] 57.3% | [6] 30.5% | [7] 65.5% | [8] 60.2% | [9] 82.4% | [10] 85.5% | [11] 19.9% | [12] 56.5% | [13] 78.3% | [14] 102% | [15] 79.7% | [16] 18.6% | [17] 70.7% | [18] 58%
